Results as given in PubChem BioAssay AID1486 (The Scripps Research Institute Molecular Screening Center, 2009).
About 2,400 (1.1%) of roughly 220,000 compounds were called active. For the sample, actives were picked, then their nearest neighbours and some compounds at random. Unmarked numbers belong to inactive results.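 How the source made its calls: active means inhibition above a per-campaign cutoff, the mean inhibition of all tested compounds plus 3 SD (cut at about 27% in these data); inactive means the rest.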

Test: growth loss in parental Ba/F3 cells – cell-based, murine pro-B, CellTiter-Glo luminescence, counter-screen for JAK2V617F inhibitor project (AID 1486);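 further: 0% = DMSO wells and 100% = JAK Inhibitor I control wells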
Conditions: Ba/F3 parental viability, CellTiter-Glo ATP luminescence; at 5.6 µM; hits give high values

Row | Structure (SMILES) | inhibition
1 | Cc1cc(C)c2nc(-c3cccnc3)cc(C(=O)Nc3ccc(S(=O)(=O)Nc4onc(C)c4C)cc3)c2c1 | 8.53%
2 | COC(=O)c1noc(C)c1-c1ccnn1C(=O)c1ccc(Cl)cc1 | -1.68%
3 | Cc1ccc(OC(=O)c2c(C)nn(-c3ccccc3)c2C)cc1 | -2.11%
4 | O=C(NNC(=O)C1C2CCC(C2)C1C(=O)O)c1ccc(Cl)cc1 (configuration not stated) | 2.39%
5 | CCOc1cc(C(=O)N2CCc3cc(OC)c(OC)cc3C2)ccc1OC(F)F | 78.2% (active)
6 | COc1ccc2nc(Nc3nc4ccc(NC(C)=O)cc4s3)sc2c1 | 1.76%
7 | CC(C)Nc1nnc(SCC(=O)/C=C2\N(C)c3ccccc3C2(C)C)s1 | 0.74%
8 | COc1cc2c(cc1OC)CN(C(=O)c1cc(=O)c3ccccc3o1)CC2 | 24.8%
9 | CCOc1ccccc1Oc1cn[nH]c1-c1ccc(OC)cc1O | 94.7% (active)
10 | COc1ccc(Cn2c(=O)cc(C)[nH]c2=S)cc1 | 9.89%
11 | Cc1cc(C)c2nc(SCC(=O)N(C)C3CCS(=O)(=O)C3)cc(C)c2c1 (configuration not stated) | 2.01%
12 | C=CCOC(=O)C1=C(C)NC(SCC(=O)OCC)=C(C#N)C1c1ccc(C)cc1 (configuration not stated) | 1.41%
13 | Cc1ccc(-c2cc(=O)c3ccc(F)cc3[nH]2)cc1 | 0.37%
14 | CCc1cc(CNC(=O)CC2C(=O)NCCN2Cc2ccccc2C(F)(F)F)on1 (configuration not stated) | 2.77%
15 | CCN(CC)CCNCc1ccc(OCc2ccc(Cl)nc2)c(OC)c1 | 2.52%
16 | N#CC1=C(N)Oc2[nH]c(=S)[nH]c(=O)c2C12C(=O)Nc1ccccc12 (configuration not stated) | 1.28%
17 | COc1ccc(-c2csc(-c3cccs3)n2)cc1OC | 6.08%
18 | CC12CCC(C(=O)N(NC(=O)c3ccccc3O)C1=O)C2(C)C (configuration not stated) | 8.25%
19 | O=C(/C=C/Sc1ncn[nH]1)c1ccc(Cl)cc1 | 59.2% (active)

Row | Structure (SMILES) | inhibition
20 | Oc1c(C(c2ccccn2)N2CCOCC2)ccc2cccnc12 (configuration not stated) | 2.22%
21 | Cc1ccc(-c2nc(SCC(=O)Nc3ccccc3OC(F)F)c3c(C)c(C(=O)O)sc3n2)cc1 | 1.45%
22 | Cc1ccccc1-c1nc(C#N)c(NCc2ccco2)o1 | 11.3%
23 | O=[N+]([O-])c1cccc(Nc2c3ccccc3nc3ccccc23)c1 | 2.06%
24 | Cc1cccc(NC(=O)COc2ccccc2C)n1 | 83.3% (active)
25 | CCOC(=O)c1cc(-c2ccc(F)cc2)n(CC(=O)NCc2ccccn2)c1C | 5.17%
26 | Cc1ccc(NC(=O)Nc2ccccc2)c(Br)c1 | 5.76%
27 | CCNc1nc(-c2cc3ccccc3o2)cs1 | 3.67%
28 | O=C(CCCn1c(SCC(=O)c2ccc(F)cc2)nc2ccccc2c1=O)NCc1ccco1 | 4.54%
29 | CN1/C(=C\C(=O)c2cccnc2Cl)C(C)(C)c2ccccc21 | 5.33%
30 | Cn1c(-c2ccccc2)c[n+]2c1CCCCC2 | 3.67%
31 | O=C(Nc1ccccc1Cl)/C(Cl)=C(\Cl)S(=O)c1ccccc1 (configuration not stated) | 104% (active)
32 | O=C(CSc1ccc(C(F)(F)F)cc1[N+](=O)[O-])NCCOc1ccccc1 | 3.21%
33 | O=C(N/N=C/c1coc2ccccc2c1=O)c1cc2ccccc2o1 | 4.3%
34 | CCN1CCN(C(c2cccnc2)c2cc(Cl)c3cccnc3c2O)CC1 (configuration not stated) | 4.4%
35 | Cc1cc(Cl)ccc1C(=O)C1CCCN(C(=O)CCN2CCCO2)C1 (configuration not stated) | 0.61%
36 | CC1CCN(Cc2nc(-c3ccc(Cl)cc3)no2)CC1 | 36% (active)
37 | CC1(C)CC(N2CCN(C(c3ccccc3)c3ccccc3)CC2)=CC(=[N+]2CCCCC2)C1 | 88.5% (active)
38 | O=C(Cc1ccc2c(c1)CCCC2)Nc1ccccc1Cl | 6.44%

Row | Structure (SMILES) | inhibition
39 | Fc1ccc2[nH]c3c(N4CCN(Cc5ccc6c(c5)OCO6)CC4)ncnc3c2c1 | 43.4% (active)
40 | Cc1ccc2cc(/C=N/NC(=O)[C@@H]3CCCN3)c(Cl)nc2c1 | 0.27%
41 | COc1ccc(Cl)cc1NC(=O)C(C)N1CCc2ccccc21 (configuration not stated) | 4.67%
42 | CCOC(=O)C1CN(S(=O)(=O)c2ccc(F)cc2)C1 | 0.24%
43 | COc1ccc(Cl)cc1NC(=O)NC(C)C(C)(C)C (configuration not stated) | 2.98%
44 | O=C(NNc1ccccn1)c1ccc(Cl)nc1 | 3.58%
45 | CCOC(=O)c1cc(-c2nnc(-c3cc(OC)c(OC)c(OC)c3)o2)c(C)nc1C | 3.72%
46 | Cc1ccc(C(=O)N/N=C\c2cc(Br)c(Br)o2)cn1 | 1.1%
47 | CCOc1ccc(Br)cc1CSC(=N)N | 6.11%
48 | COc1ccc(-c2cc(C(=O)NCc3ccco3)no2)cc1OC | 4.7%
49 | O=C(/C=C/c1ccc(Cl)c([N+](=O)[O-])c1)c1ccc(O)cc1 | 2.68%
50 | Cc1cc2cc(CNC(=O)c3cccs3)ccc2[nH]1 | 39% (active)
51 | CCOc1ccc(N2C(=O)CN(c3cccc4ccccc34)C2=S)cc1 | 80.4% (active)
52 | CCOC(=O)C1CCN(c2ncnc3c2oc2ccc(Br)cc23)CC1 | 6.89%
53 | CCCCCc1ccc(-c2ccc(OCC)cc2)nc1 | 3.47%
54 | Cc1cccc(NC(=O)c2sc(-c3ccccc3)nc2-c2ccc([N+](=O)[O-])cc2)c1 | 2.68%
55 | O=c1cc(O)c(-c2cccc(C(F)(F)F)c2)c(Cl)[nH]1 | 13.5%
56 | COc1ccc(NC(=O)/C(Cl)=C(/Cl)S(=O)Cc2ccc(C)cc2)cn1 (configuration not stated) | 103% (active)
57 | CN(Cc1ccccc1)Cc1ccccc1F | 10.4%
